{"source": "paper PMC7862700", "about": "“An all-to-all approach to the identification of sequence-specific readers for epigenetic DNA modifications on cytosine”", "assay_in_all_cases": "DAPPL (digital affinity profiling via proximity ligation, sequencing); 10 mM Tris-HCl pH 7.5, 50 mM NaCl, 1 mM DTT, 4% glycerol, room temperature, 30 min; GST-TFs on glutathione beads, 16-mer random dsDNA library, 0.1% formaldehyde crosslink after washing; high values mean tight binding", "conditions_in_all_cases": "protein: recombinant; tags: N-terminal GST; dsDNA, one strand shown", "key": {"FLI1": {"target": "T1, FLI1 (Homo sapiens, UniProt Q01543 1-452)", "T1 sequence": "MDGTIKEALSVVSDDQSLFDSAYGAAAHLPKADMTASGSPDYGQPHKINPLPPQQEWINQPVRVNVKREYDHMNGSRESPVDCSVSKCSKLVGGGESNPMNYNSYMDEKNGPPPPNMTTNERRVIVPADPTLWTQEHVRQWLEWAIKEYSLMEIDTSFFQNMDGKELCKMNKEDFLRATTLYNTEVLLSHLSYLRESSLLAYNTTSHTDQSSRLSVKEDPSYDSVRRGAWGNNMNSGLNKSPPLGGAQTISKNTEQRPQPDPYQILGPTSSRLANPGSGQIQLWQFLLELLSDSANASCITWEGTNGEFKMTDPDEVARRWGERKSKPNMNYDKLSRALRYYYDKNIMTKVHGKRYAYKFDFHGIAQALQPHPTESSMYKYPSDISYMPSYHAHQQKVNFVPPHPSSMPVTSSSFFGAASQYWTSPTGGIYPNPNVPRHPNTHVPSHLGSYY", "summary_of_the_method": "(§1)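 Pools of DNA-barcoded human transcription factors, expressed in yeast as GST fusions on glutathione beads and combined with a tag-only sample, were incubated with 200 nmole of a 16-mer random double-stranded DNA library. Incubation took 30 min at room temperature in Tris/NaCl/DTT/glycerol buffer and was followed by washing, 0.1% formaldehyde crosslinking, proximity ligation (BsaI/T4 ligase, 1 h, 37 °C), PCR amplification and sequencing on an Illumina NextSeq500. Binding signal is the ratio of a hexamer's read frequency for a factor to its frequency for the tag-only sample.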"}, "ELK1": {"target": "T2, ELK1 (Homo sapiens, UniProt P19419 1-428)", "T2 sequence": "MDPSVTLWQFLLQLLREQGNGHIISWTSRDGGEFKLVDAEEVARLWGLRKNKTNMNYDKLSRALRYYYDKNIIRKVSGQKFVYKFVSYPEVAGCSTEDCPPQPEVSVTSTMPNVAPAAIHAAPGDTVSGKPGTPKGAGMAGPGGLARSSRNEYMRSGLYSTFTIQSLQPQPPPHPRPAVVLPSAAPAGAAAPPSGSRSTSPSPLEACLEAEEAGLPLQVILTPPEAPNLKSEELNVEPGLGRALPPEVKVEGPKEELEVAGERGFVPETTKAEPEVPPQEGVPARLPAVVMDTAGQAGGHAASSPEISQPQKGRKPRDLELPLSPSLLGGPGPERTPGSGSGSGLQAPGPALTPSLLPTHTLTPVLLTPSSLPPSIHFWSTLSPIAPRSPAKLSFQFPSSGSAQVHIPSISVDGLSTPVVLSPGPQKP", "summary_of_the_method": "as §1"}, "GABPA": {"target": "T3, GABPA (Homo sapiens, UniProt Q06546 1-454)", "T3 sequence": "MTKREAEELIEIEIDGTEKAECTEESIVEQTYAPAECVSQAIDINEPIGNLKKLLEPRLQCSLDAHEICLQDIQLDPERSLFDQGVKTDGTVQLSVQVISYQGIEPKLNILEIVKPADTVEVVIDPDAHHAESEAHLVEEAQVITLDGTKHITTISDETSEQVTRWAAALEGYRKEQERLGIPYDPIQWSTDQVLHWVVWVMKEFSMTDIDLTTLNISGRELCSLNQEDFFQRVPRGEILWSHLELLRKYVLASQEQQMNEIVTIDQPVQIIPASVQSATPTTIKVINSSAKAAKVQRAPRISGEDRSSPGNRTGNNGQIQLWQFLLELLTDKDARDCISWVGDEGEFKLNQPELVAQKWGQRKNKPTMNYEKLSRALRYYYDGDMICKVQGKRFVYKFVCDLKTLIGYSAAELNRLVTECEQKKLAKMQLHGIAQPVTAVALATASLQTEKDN", "summary_of_the_method": "as §1"}, "ERG": {"target": "T4, ERG (Homo sapiens, UniProt P11308 1-479)", "T4 sequence": "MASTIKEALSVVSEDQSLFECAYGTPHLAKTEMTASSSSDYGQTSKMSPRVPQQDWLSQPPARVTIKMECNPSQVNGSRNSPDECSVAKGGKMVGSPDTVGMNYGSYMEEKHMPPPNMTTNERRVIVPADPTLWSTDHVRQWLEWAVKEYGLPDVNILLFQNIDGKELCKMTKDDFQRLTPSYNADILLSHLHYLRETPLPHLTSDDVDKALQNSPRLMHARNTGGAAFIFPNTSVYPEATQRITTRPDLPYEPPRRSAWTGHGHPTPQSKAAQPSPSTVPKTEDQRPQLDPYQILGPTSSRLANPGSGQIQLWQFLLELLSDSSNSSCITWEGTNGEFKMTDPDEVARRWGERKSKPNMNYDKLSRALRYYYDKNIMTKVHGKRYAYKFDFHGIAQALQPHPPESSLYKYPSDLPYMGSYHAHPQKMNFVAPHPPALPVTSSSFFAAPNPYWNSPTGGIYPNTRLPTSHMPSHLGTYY", "summary_of_the_method": "as §1"}, "ELF1": {"target": "ELF1 (Homo sapiens, UniProt P32519 1-619)", "sequence (P32519 whole entry)": "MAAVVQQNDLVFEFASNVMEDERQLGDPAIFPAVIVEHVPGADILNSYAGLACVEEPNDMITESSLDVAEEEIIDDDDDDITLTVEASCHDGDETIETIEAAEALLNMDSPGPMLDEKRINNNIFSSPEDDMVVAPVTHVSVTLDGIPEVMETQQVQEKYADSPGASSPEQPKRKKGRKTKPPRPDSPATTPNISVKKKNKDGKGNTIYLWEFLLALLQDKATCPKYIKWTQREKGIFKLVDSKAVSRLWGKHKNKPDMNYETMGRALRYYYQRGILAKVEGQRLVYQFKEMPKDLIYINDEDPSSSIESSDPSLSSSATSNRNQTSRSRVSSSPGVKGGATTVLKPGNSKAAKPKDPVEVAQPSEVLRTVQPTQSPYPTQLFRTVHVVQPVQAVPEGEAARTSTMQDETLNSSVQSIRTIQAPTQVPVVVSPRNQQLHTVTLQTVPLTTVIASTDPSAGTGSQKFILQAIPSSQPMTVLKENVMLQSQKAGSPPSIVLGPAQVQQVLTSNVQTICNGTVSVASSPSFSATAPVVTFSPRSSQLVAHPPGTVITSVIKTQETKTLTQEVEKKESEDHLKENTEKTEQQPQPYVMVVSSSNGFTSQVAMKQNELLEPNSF", "summary_of_the_method": "as §1"}, "EHF": {"target": "T5, EHF (Homo sapiens, UniProt Q9NZC4 1-300)", "T5 sequence": "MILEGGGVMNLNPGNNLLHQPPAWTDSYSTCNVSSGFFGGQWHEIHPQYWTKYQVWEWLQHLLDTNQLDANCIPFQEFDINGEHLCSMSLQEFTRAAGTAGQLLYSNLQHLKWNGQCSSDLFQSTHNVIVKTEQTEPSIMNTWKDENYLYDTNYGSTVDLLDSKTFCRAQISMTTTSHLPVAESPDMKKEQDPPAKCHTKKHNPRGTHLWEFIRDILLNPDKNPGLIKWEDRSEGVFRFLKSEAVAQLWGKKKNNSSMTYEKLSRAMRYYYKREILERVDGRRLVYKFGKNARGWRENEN", "summary_of_the_method": "as §1"}, "SPI1": {"target": "SPI1 (Homo sapiens, UniProt P17947 1-270)", "summary_of_the_method": "as §1"}, "SPIB": {"target": "SPIB (Homo sapiens, UniProt Q01892 1-262)", "sequence (Q01892 whole entry)": "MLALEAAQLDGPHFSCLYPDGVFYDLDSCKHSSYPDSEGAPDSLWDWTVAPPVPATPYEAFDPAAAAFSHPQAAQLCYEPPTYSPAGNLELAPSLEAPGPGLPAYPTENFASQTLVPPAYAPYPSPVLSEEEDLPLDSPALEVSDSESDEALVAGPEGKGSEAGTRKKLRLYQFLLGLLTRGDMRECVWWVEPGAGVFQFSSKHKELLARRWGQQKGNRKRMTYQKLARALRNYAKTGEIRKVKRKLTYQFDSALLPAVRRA", "summary_of_the_method": "as §1"}, "ELK3": {"target": "T6, ELK3 (Homo sapiens, UniProt P41970 1-407)", "T6 sequence": "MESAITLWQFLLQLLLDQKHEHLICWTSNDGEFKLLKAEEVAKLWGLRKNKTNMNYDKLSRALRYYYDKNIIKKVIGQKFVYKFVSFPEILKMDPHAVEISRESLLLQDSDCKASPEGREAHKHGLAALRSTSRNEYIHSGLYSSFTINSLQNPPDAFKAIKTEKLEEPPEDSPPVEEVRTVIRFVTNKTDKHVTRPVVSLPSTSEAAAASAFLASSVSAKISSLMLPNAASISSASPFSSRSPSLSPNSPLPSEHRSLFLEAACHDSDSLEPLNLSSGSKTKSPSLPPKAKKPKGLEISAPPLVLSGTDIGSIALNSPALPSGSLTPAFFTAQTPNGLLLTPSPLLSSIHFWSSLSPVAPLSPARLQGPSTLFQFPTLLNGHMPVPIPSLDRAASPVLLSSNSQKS", "summary_of_the_method": "as §1"}}}
{"sequence": "GTCTCC", "values": [{"measurement": "binding signal", "setting": "FLI1", "value": "1.45 fold enrichment (6-mer frequency, TF over GST control)"}, {"measurement": "binding signal", "setting": "ELK1", "value": "1.5 fold enrichment (6-mer frequency, TF over GST control)"}, {"measurement": "binding signal", "setting": "GABPA", "value": "1.52 fold enrichment (6-mer frequency, TF over GST control)"}, {"measurement": "binding signal", "setting": "ERG", "value": "1.26 fold enrichment (6-mer frequency, TF over GST control)"}, {"measurement": "binding signal", "setting": "ELF1", "value": "1.39 fold enrichment (6-mer frequency, TF over GST control)"}, {"measurement": "binding signal", "setting": "EHF", "value": "1.4 fold enrichment (6-mer frequency, TF over GST control)"}, {"measurement": "binding signal", "setting": "SPI1", "value": "1.52 fold enrichment (6-mer frequency, TF over GST control)"}, {"measurement": "binding signal", "setting": "SPIB", "value": "1.43 fold enrichment (6-mer frequency, TF over GST control)"}, {"measurement": "binding signal", "setting": "ELK3", "value": "1.56 fold enrichment (6-mer frequency, TF over GST control)"}]}
